# Source: PubChem (National Center for Advancing Translational Sciences (NCATS))
# The entries come from a sample that favours hits as a whole.
# Cruzain Triton: blocks cruzain activity in presence of Triton detergent; P25779; purified cruzain, Z-FR-AMC fluorescence, 0.01% Triton; Potency, µM, for the others: max response, negative = inhibition, actives largely listed as inhibitors; hit rate 0.43% among 200,000; AID 1478;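 further: potency means the concentration at half of the fitted maximal effect; plate controls were neutral wells for no effect and buffer without enzyme for full effect; nearly all actives have a fitted effect of over 40% in size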
# Target sequence (P25779 123-467 limits assumed): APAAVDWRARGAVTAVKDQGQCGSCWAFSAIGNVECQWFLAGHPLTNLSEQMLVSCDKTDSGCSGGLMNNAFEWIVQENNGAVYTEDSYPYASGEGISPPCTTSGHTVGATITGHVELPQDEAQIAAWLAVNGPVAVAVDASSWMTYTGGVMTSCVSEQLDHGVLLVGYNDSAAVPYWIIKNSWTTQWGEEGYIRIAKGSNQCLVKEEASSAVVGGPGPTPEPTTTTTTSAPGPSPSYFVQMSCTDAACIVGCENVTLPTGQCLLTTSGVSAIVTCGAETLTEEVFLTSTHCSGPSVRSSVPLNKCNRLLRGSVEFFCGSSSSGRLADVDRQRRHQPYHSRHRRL
#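 Cruzain (1.5 nM) preincubated 15 min at RT with compound in 100 mM sodium acetate pH 5.5, 5 mM DTT, 0.01% Triton X-100. Reaction started with 2 uM Z-FR-AMC; AMC fluorescence (ex 360/em 450 nm) change over 60 s gave rate.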
# NS1 function inh: blocks influenza NS1 protein function | Potency, µM (series often up to 46.1 µM), inactives show at the top dose activity, positive = more growth | hit rate 0.4% among 270,000 | AID 2326; calls by dose curve; further: potency means the concentration at half of the fitted maximal effect; actives are rising curves; nearly all actives have a fitted effect of over 50% in size
#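 Recovery from NS1-induced slow growth read by OD600 in budding yeast switched to galactose assay medium (pH 6.0, -URA) at 1:100 dilution. Compound 23 nl per well; the matching strain lacking NS1 serves as control.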
# Cruzain inh noDet: cruzain (T. cruzi) inhibition without detergent; P25779; purified cruzain, Z-FR-AMC fluorescence, no detergent; Potency, µM, inactives show max response, negative = inhibition, usual class: inhibitors; hit rate 2.3% among 200,000;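 further: potency means the concentration at half of the fitted maximal effect; plate controls were enzyme without inhibitor for no effect and buffer without enzyme for full effect; nearly all actives have a fitted effect of over 40% in size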
#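 Detergent-free condition (0.00005% Triton X-100) in acetate buffer pH 5.5 with DTT. 1.5 nM enzyme and compound were pre-mixed 15 min, then 2 uM Z-FR-AMC substrate added; reaction progress from fluorescence change between first and third reads (60 s).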
# Flu NS1 inh: influenza NS1 function inhibition validation; 1,400 tested, under 10 active; shares compounds with NS1 function inh; activity change, negative = inhibition, % at 32.9 µM; influenza NS1 function cell assay, 15-point titration; calls by dose curve; further: 0% is about no effect
# Starred values were filed as active, the others as inactive; ? = inconclusive; . = not tested or not shown. Unless noted, the call rests on the fitted dose curve; in most records, active means well fitted curve in the direction sought with a large enough effect; inconclusive means small, poorly fitted or top-dose-only effect, or another doubt; inactive means no such curve, though single readings can be large; an effect the other way counts as inactive or inconclusive.
SMILES,Cruzain Triton,NS1 function inh,Cruzain inh noDet,Flu NS1 inh
CCOc1ccc(OCc2ccc(C(=O)O)o2)cc1,0%,-6%,-3%,.
COCCN(CCOC)c1nc(C)nc2c1nc(-c1ccccc1)n2CCCN(C)C,-5%,.,-8%,.
COc1ccc(-c2nc(-c3ccccc3)c(NC(C)C)o2)cc1,0%,.,-11%,.
Cc1nn(-c2ccccc2)c(N2CCCC2)c1/C=N/Nc1ccc(S(=O)(=O)Nc2ccccc2)cc1[N+](=O)[O-],5%,18%,?,.
COc1ccc(Cl)cc1Nc1nc(-c2sc(NC(=O)C(C)(C)C)nc2C)cs1,2%,12%,-24%,.
COCCCNC(=O)CN(c1cc(C(F)(F)F)ccc1Cl)S(C)(=O)=O,.,9%,.,.
O=C1CSC2(C(=O)N(Cc3ccccc3)c3ccccc32)N1c1ccc(Cl)cc1 (configuration not stated),-1%,.,2%,.
CCc1ccc2occ(CC(=O)Nc3c(C(=O)Nc4ccc(OC)cc4)oc4ccccc34)c2c1,-4%,.,-6%,.
COC(=O)c1sccc1S(=O)(=O)N(CC(=O)Nc1ccccc1C)c1ccc(Cl)cc1,-5%,.,2%,.
CCCN(CCC)C1=N/C(=C\c2ccco2)C(=O)N1c1ccccc1,-11%,1.1µM*,-3%,0
O=C(c1ccc2c(c1)N(Cc1cccc(Cl)c1)C(=O)c1ccccc1S2(=O)=O)N1CCCCC1,-4%,.,2%,.
Cc1c(C(=O)OCC(=O)c2c(N)n(CC(C)C)c(=O)n(C)c2=O)oc2ccccc12,-5%,?,?,.
Cc1ccccc1S(=O)(=O)O[C@@H]1NS(=O)(=O)c2ccccc21,4%,-2%,4%,.
O=C(CSCc1ccccc1)N/N=C/c1ccccc1OCc1ccccc1,-1%,-24%,1%,.
Cc1cc(-c2csc(NC(=O)c3ccc(=O)n(C)n3)n2)c(C)n1CC1CCCO1 (configuration not stated),-9%,20µM*,?,12
CC1(C)C(=O)C2(C(=O)NCc3ccccc3)CCC1C2 (configuration not stated),4%,20µM*,6%,1
CCC(C)NC(=O)c1cc(CC(C)C)on1 (configuration not stated),0%,?,-12%,-17
Cc1ccc(-c2cc(N)n(Cc3ccc(Cl)cc3)n2)cc1,-6%,5µM*,3%,1
COC(=O)[C@H]1O[C@@H](c2cc(OC)c(C)c(OC)c2O)[C@H](C)[C@@H](O)[C@H]1C,2%,.,7%,.
COc1ccc(NC(=O)c2cc(C3CC3)on2)c(OC)c1,0%,?,-6%,.
Fc1ccc(C(c2ccc(F)cc2)N2CCN(C/C=C\c3ccccc3)CC2)cc1,-2%,.,1%,.
O=C(O)[C@H](C1NCCS1)N1Cc2ccccc2C1 (some centres not stated),10%,1%,1%,.
Cc1nc2ncnn2c(C)c1CCC(=O)NCc1ccccc1,0%,11%,3%,.
CN(c1ccccc1)S(=O)(=O)c1ccc2[nH]c(=O)oc2c1,.,?,.,9
COc1ccc(N2CCN(CCNC(=O)CCNS(=O)(=O)c3cccs3)CC2)cc1,2%,0%,-7%,.
SMILES,Cruzain Triton,NS1 function inh,Cruzain inh noDet,Flu NS1 inh
COc1ccccc1NC(C)C(=O)N/N=C/c1ccccc1OCc1cccc(Br)c1 (configuration not stated),-4%,16µM*,?,-13
O=C(CCCOc1ccc(Cl)cc1)N1CCOCC1,5%,11µM*,5%,-21
Cc1nnc(SCc2nc3ccccc3s2)n1N,.,8%,.,.
COc1cccc(CN(C(=O)Cc2c[nH]c3ccccc23)C(C(=O)NC2CCCCC2)c2cccs2)c1 (configuration not stated),2%,7.1µM*,-26%,-8
Cc1ccc(C(=O)OCC(=O)c2c[nH]c3ccccc23)cc1,-3%,10%,?,.
Nc1cccc(S(=O)(=O)O)c1,-2%,.,-2%,.
COc1ccc(F)cc1S(=O)(=O)NCCc1sc2nc(-c3ccc(F)cc3)nn2c1C,-10%,.,?,.
Cc1cc(C)n2c(Nc3ccccc3C)c(-c3cccs3)nc2n1,-2%,.,-16%,.
CCN(C(=O)c1ccccc1)c1ccc([N+](=O)[O-])cc1,-2%,-2%,-8%,.
COc1ccc(-c2nn3c(=O)cc(CN4CCN(C(=O)Nc5ccc(C)c(Cl)c5)CC4)nc3s2)cc1,4%,.,7%,.
OC(CNCC1CCCO1)Cn1c2ccc(Cl)cc2c2cc(Cl)ccc21 (configuration not stated),-4%,-125%,?,.
N[C@H](Cc1ccccc1)c1nn[nH]n1,-2%,-5%,5%,.
Cc1nc(NC(=O)c2ccccc2)sc1-c1csc(Nc2cccc(F)c2)n1,5%,-2%,?,.
O=C(O)CSc1cnc2ccccc2n1,2%,16µM*,-12%,7
Cc1ccc(S(=O)(=O)c2cc3c(=O)n4ccccc4nc3n(CC3CCCO3)c2=N)cc1C (configuration not stated),32µM*,8.9µM*,-28%,?
CCCn1c(-c2ccc(F)cc2)nc2c(N3CCN(C)CC3)nc(C)nc21,-6%,.,-5%,.
CNC(=S)N1N=C(c2ccc(C)cc2)CC1c1ccc(OC)cc1 (configuration not stated),-3%,-12%,-1%,.
COc1ccc(CNc2ncncc2-c2ccc(N(C)C)cc2)c(OC)c1,-5%,.,-14%,.
CCOC(=O)N1CCC(c2nc(C)sc2C(=O)O)CC1,6%,?,-10%,-3
NC(=O)C1CCN(S(=O)(=O)c2cc3c(cc2Cl)NC(=O)CO3)CC1,0%,.,-4%,.
COc1ccc(-c2nc(=S)c3c([nH]2)Oc2ccc(C)cc2C3)cc1O,0%,10µM*,10µM*,-6
Br/C(=N\Nc1nn[nH]n1)c1ccncc1,2%,-1%,13%,.
CCCCn1cc(S(=O)(=O)c2ccc(OC)cc2)c(=O)c2cc(CC)ccc21,-5%,.,-13%,.
C/C(CC(=O)Nc1cccc(C(F)(F)F)c1)=N/NC(=O)C(=O)NCCO,.,0%,.,.
N#Cc1nc(COc2ccc(Cl)cc2Cl)oc1N1CCN(c2ccccc2)CC1,-5%,11µM*,-21%,16
COc1ccc(OC)c(/C=N/NC(=O)c2nnn(-c3nonc3N)c2-c2cccs2)c1,.,5%,.,.
